Screens as filed in PubChem.
tim10-1 inh = growth inhibitors of tim10-1 mutant yeast. S. cerevisiae tim10-1 ts strain growth, BacTiter-Glo, 24 h. inhibition, % at 20 µM. hit rate 2.2% among 330,000. AID 463190;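 active = inhibition of at least 40%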;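 also: mutant grown at 25 °C; 0% = DMSO wells with yeast and 100% = wells holding no yeast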
NALP1 yeast inh = blocks the NALP1 inflammasome reconstituted in yeast; S. cerevisiae NALP1/ASC/caspase-1 growth, X-gal OD620, 72 h; inhibition, % at 10 µM; hit rate 0.61% among 280,000; in the data active = inhibition mostly above about 24%, no sharp cut-off; inactive = mostly below about 32%
NLRP3 yeast inh = blocks the NALP3 inflammasome reconstituted in yeast. Yeast reconstituted NLRP3/ASC/caspase-1, beta-gal luminescence, 24 h. inhibition, % at 10 µM. hit rate 0.39% among 330,000. AID 2825;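 active = inhibition of 50% or more; inactive = inhibition below 50%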;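 also: plate controls were induced DMSO wells for no effect and uninduced yeast grown without galactose for full effect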
V-ATPase pH = yeast V-ATPase proton transport regulation by pHLuorin. S. cerevisiae, pHLuorin cytosolic pH fluorescence. response, % at 10 µM. hit rate 0.37% among 350,000. AID 504577; in the data active = response mostly above about 7.3%, no sharp cut-off; inactive = mostly below about 5.4%; also: actives read high
tim23-1 inh = growth inhibitors of tim23-1 mutant yeast; S. cerevisiae tim23-1 growth, BacTiter-Glo luminescence, 24 h; hit rate 1.3% among 330,000; AID 463212; inhibition, % at 20 µM;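 active = growth inhibition of the mutant yeast at or above 50%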;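 also: temperature-sensitive mutant grown at 25 °C; plate controls were DMSO-treated mutant yeast for no effect and medium wells lacking yeast for full effect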
TIM10 inh = inhibits growth of TIM10 yeast strain; S. cerevisiae TIM10 strain growth, BacTiter-Glo luminescence, 24 h; inhibition, % at 10 µM; hit rate 1.4% among 330,000; AID 463195;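 active = inhibition of 40% or more at the single tested concentration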;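 also: wild-type TIM10 isogenic control strain grown at permissive 25 °C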
TIM10 conf = TIM10 yeast growth inhibition, confirmed. inhibition, % at 10 µM. AID 463215. hit rate 63% among 4,600. S. cerevisiae tim10 strain growth, BacTiter-Glo luminescence, 24 h. shares compounds with TIM10 inh;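 active = inhibition of yeast growth at or above a set limit in either of two replicates at 10 µM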;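 also: this counterscreen used the strain with wild-type TIM10; 0% = yeast with DMSO and 100% = medium wells lacking yeast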
Numbers without * were called inactive; . = not tested or not shown. An excerpt weighted towards active compounds, which were near 4.2% of everything screened.

SMILES	tim10-1 inh	NALP1 yeast inh	NLRP3 yeast inh	V-ATPase pH	tim23-1 inh	TIM10 inh	TIM10 conf
Cc1cc(C)n2nc(C(=O)OCC(=O)N(C)C3CCCCC3)nc2n1	-6	.	4	0	-4	-4	.
CC1=CC(=O)N(c2ccn(C)n2)C1=O	9	0	34	-1	-5	10	.
CCN(CC)c1ccc(C=NCCc2ccc(S(N)(=O)=O)cc2)cc1	0	11	7	2	-6	5	.
Fc1cccc(/C=N/n2c(C3CCCCC3)n[nH]c2=S)c1	26	1	29	-1	26	44*	37*
CC(C)(C)NC(=O)N1CCN(S(=O)(=O)c2ccc3c(c2)CCC3)CC1	17	.	17	-1	16	14	.
CCN1C(=O)C(CC(=O)Nc2ccc(OC)cc2)N(CCc2ccc(F)cc2)C1=S (stereo not drawn)	38	12	4	6	42	42*	26
O=C(c1cc2ccccn2n1)N1CCCC1	.	10	.	.	.	.	.
CCc1ccc(OCC(=O)Oc2ccc([N+](=O)[O-])cc2)cc1	-16	22	-22	1	-2	4	.
Cc1nn(CC(=O)Nc2ccc(S(N)(=O)=O)cc2)c(=O)c2ccccc12	6	22	17	0	-13	-6	.
O=[N+]([O-])c1cc(/C=N/O)ccc1Sc1ccccc1	-15	20	-2	-1	-11	-60	.
CCCn1c2c(c(O)c(C(=O)Nc3ncccc3C)c1=O)CCCC2	25	14	-9	0	49	45*	8
Cc1ccc(S(=O)(=O)N(CC(=O)NC2CCCCCC2)c2ccccc2F)cc1	16	10	-2	-4	8	40*	11
COc1ccc(-c2cc(C(F)F)n3ncc(C(=O)NCC4CCCO4)c3n2)cc1 (stereo not drawn)	23	.	20	-99	21	45*	34*
O=C(NCCc1c[nH]c2ccccc12)c1cc2sccc2n1Cc1ccccc1	33	8	7	-1	14	28	.
CC(C)C(NC(=O)c1ccc(C(C)(C)C)cc1)C(=O)N1CCCC1 (stereo not drawn)	29	6	13	2	35	20	.
CCN(CC)CCN(C(=O)c1ccc2c(c1)CCCC2)c1nc2c(C)cccc2s1	39	13	21	-3	48	40*	12
O=C1NC(=O)C(=Cc2ccccc2[N+](=O)[O-])S1	.	.	.	2	.	.	.
FC(F)(F)c1ccc(NC(=S)NCc2ccccc2)cc1	36	0	29	-1	43	45*	47*
S=C(Nc1ccccc1Oc1ccccc1)NC1CCCC1	24	0	14	2	37	41*	20
CC(OC(=O)CN(C)S(=O)(=O)c1ccc(Cl)cc1)C(=O)Nc1ncc(Cl)cc1Cl (stereo not drawn)	28	9	-2	-1	20	13	.
O=C(Nc1ccc(NC(=O)c2ccccc2F)cc1)c1cccs1	-18	.	31	3	47	45*	26
Cc1ccc(-n2c(C)cc(/C([O-])=C(/C(=S)Nc3ccc(F)c(Cl)c3)[n+]3ccccc3)c2C)cc1	10	7	21	0	-15	41*	-17
CCOC(=O)N1CCC(NS(=O)(=O)c2cc(C(=O)OC)n(C)c2)CC1	-6	8	14	1	-5	1	.
Cc1cc(C(=O)NNC(=O)NC(C)C)no1	-7	.	10	5	-14	-4	.
COc1nccc(C(F)(F)F)c1C(=O)NC(=O)Nc1c(C)cccc1C	7	-4	-27	0	13	40*	6
CC(OC(=O)c1cccs1)C(=O)NC1CCCCC1C (stereo not drawn)	-5	.	3	1	-2	-14	.
COc1nccc(C(F)(F)F)c1C(=O)NC(=O)Nc1ccccc1	13	5	10	0	13	11	.
CCOC(=O)NC(=O)c1cn(Nc2ccccc2)c(=O)[nH]c1=O	-9	13	8	10	2	-6	.
